# Assay results reported in PubChem BioAssay AID2202239 (National Center for Advancing Translational Sciences (NCATS), 2025).
# Calls of active or inactive are those of the source. Calls come from the whole dose curve; as a rule, active = well fitted inhibition curve with a large enough effect; inactive = flat fitted curve, though single readings scatter. Square brackets hold non-standard residues; d marks the D form. Peptide text beside a SMILES is read from it. Dolaproine = CO[C@@H]([C@@H]1CCCN1)[C@@H](C)C(=O)O; Dil = CC[C@H](C)[C@H](NC)[C@@H](CC(=O)O)OC; NMeV = CN[C@H](C(=O)O)C(C)C
# Test: Identification of antibody-drug conjugate (ADC) payloads which are substrates of ATP-binding cassette drug efflux transporters: ABCB1-HeLa-KB-8-5-11 cell line with tariquidar
# Conditions: KB-8-5-11 (P-gp) + tariquidar, viability, CellTiter-Glo, 48 h
# Source text: Antibody-drug conjugates (ADCs) feature an antibody recognizing a specific protein joined to a potent toxic payload. Numerous antibody-drug conjugates have received FDA approval; however, clinical resistance arises. Resistance mechanisms include decreased expression or mutation of the antibody target, impaired payload release, or increased expression of ATP-binding cassette (ABC) efflux transporters associated with multidrug resistance. We therefore sought to characterize the interaction of ABC multidrug transporters with ADC payloads. We performed a high-throughput screen with 27 common ADC payloads using cells lines expressing ABC transporters P-glycoprotein (P-gp, encoded by ABCB1) or ABCG2 (encoded by ABCG2). Confirmatory assays were also performed using cells transfected to express P-gp, ABCG2, or MRP1 (encoded by ABCC1). Several commonly used ADC payloads were substrates of P-gp, including calicheamicin gamma1, monomethyl auristatin E, DM1, and DM4. All the pyrrolobenzodiazepines tested - SJG136, SGD-1882, SG2057, and SG3199 - were substrates of P-gp, ABCG2, and MRP1. […] These findings highlight the risk of transporter-mediated resistance with certain ADC payloads and underscore the importance of selecting payloads that evade ABC transporter recognition in future ADC development.
# HEK-293 cells were transfected with empty vector (pcDNA) or vector containing the human ABCB1 (MDR-19), ABCG2 (R-5), or ABCC1 gene (MRP1) and were maintained in EMEM with 2 mg/mL G418 added to maintain transporter expression. The HeLa derivative KB-3-1 and the P-gp overexpressing KB-8-5-11 subline were maintained in DMEM; KB-8-5-11 additionally received 100 ng/mL colchicine. H460 parental cells were obtained from the Division of Cancer Treatment and Diagnosis Tumor Repository, National Cancer Institute at Frederick, MD and were cultured in RPMI. The ABCG2 expressing subline H460 MX20 was generated by selecting H460 cells in 20 nM mitoxantrone. Media in all cases was supplemented with 10% FBS and 1% penicillin-streptomycin. We explored 27 common ADC payloads, in two orthogonal, paired cell line sets-a drug selected and transfected set for each transporter--to identify substrates of the ABC transporters P-gp and ABCG2. Compounds were sourced from Levena Biopharma (San Diego, CA), Selleck Chem (Houston, TX), ChemieTek (Indianapolis, IN), or Microsource Discovery Systems (Gaylordsville, CT). Screening was performed as previously described. Briefly, cells were plated at a density of 500 cells/well in 1536 well plates with compounds added using a 1536-head pin tool (Kalypsys, San Diego CA). Cells were incubated with cytotoxic drugs and processed with CellTiter Glo reagent (Promega, Madison, WI) to determine viability after 48 hours. P-gp substrates were identified by comparing compound activity between paired sets of low-expressing (sensitive) and over-expressing (resistant) cell lines.
row,SMILES,Potency
1,COc1cccc2c1C(=O)c1c(O)c3c(c(O)c1C2=O)C[C@@](O)(C(=O)CO)C[C@@H]3O[C@H]1C[C@H](N)[C@H](O)[C@H](C)O1,236 nM (active)
2,Cc1nc(Nc2ncc(C(=O)Nc3c(C)cccc3Cl)s2)cc(N2CCN(CCO)CC2)n1,13300 nM (active)
3,CC[C@H](C)[C@@H]([C@H](N)CC(=O)N1CCC[C@H]1[C@H](OC)[C@@H](C)C(=O)N[C@@H](Cc1ccccc1)c1nccs1)N(C)C(=O)[C@@H](NC(=O)[C@H](C(C)C)N(C)C)C(C)C,0.0472 nM (active)
4,CC[C@]1(O)CC2CN(CCc3c([nH]c4ccccc34)[C@@](C(=O)OC)(c3cc4c(cc3OC)N(C)[C@H]3[C@@](O)(C(=O)OC)[C@H](OC(C)=O)[C@]5(CC)C=CCN6CC[C@]43[C@@H]65)C2)C1 (stereo partly drawn),6.7 nM (active)
5,COC(=O)c1cc2c3c(cc(O)c2[nH]1)N(C(=O)c1cc2cc(OC)c(OC)c(OC)c2[nH]1)CC3CCl (stereo not drawn),0.6 nM (active)
6,CC[C@H](C)[C@@H]([C@@H](CC(=O)N1CCC[C@H]1[C@H](OC)[C@@H](C)C(=O)N[C@@H](Cc1ccccc1)C(=O)O)OC)N(C)C(=O)[C@@H](NC(=O)[C@@H](NC)C(C)C)C(C)C (H-[NMeV]V[Dil][Dolaproine]F-OH),37.5 nM (active)
7,COc1ccc(C2=CN3C(=O)c4cc(OC)c(OCCCOc5cc6c(cc5OC)C(=O)N5C=C(c7ccc(N)cc7)C[C@@H]5C=N6)cc4N=C[C@H]3C2)cc1,59.4 nM (active)
8,CCc1c2c(nc3ccc(O)cc13)-c1cc3c(c(=O)n1C2)COC(=O)[C@]3(O)CC,298 nM (active)
